# Source: ChEMBL document CHEMBL3988442, “University of Dundee, Small-Polar-MMV Screening Library” (2021)
# Hit rate of the full screen: of about 48,000 compounds, about 13,000 (27%) showed an effect of 50% or more. This is one part of the list.
# System: Wolbachia pipientis
# Experiment: Anti-Wolbachia Cell-Based Screen
# Type: functional
# Design: scale not given: in the data most compounds retested in dose-response had high values
# Conditions: 5 µM
row,SMILES,Percent Effect [%]
1,Cc1sc(C(=O)NC(C)C)cc1S(=O)(=O)N(C)C,135.1
2,COc1c(CNC2CCCOc3ccc(F)cc32)c(C)nn1C.Cl (centres undefined),-15.22
3,CCO[C@@H]1CCN(C(=O)c2cnc(C)cn2)[C@@H]1Cc1cnn(C)c1,-1.532
4,Cc1cc(CNC(=O)CC2CN(C(=O)OC(C)(C)C)C2)ccc1F,-41.83
5,COC(=O)N1CCN(CCCc2nnnn2-c2ccccc2)CC1,-41.56
6,Cc1ccc(NC2CCN(C(=O)CCCc3ccccn3)CC2)cc1,28.87
7,c1ccc(OCCCN2CCOC(CNc3cccnn3)C2)cc1 (centres undefined),96.43
8,CCS(=O)(=O)N1C[C@@H]2COC[C@@H](Cc3nc(C)no3)[C@@H]2C1,1.999
9,Cc1noc(C)c1CN1C[C@@H](NC(=O)N(C)C)[C@H](C(C)C)C1,-17.12
10,CNC(=O)c1ccc(NC2CCN(CC(F)(F)F)C2=O)cc1Cl (centres undefined),5.324
11,Cc1noc(C(C)Nc2ccc(N3CCOCC3)cc2C)n1 (centres undefined),200.3
12,CN1CCC(c2n[nH]c(=O)n2-c2cccc(Cl)c2)CC1,-11.2
13,O=C(Cn1cccc2cc(-c3ccc(F)cc3)nc1-2)N1CCC(O)CC1,121.3
14,CNC(=O)c1cn2cc(-c3cccc(Cl)c3)n(CC=C(C)C)c(=O)c2n1,3.943
15,CCCS(=O)(=O)N1CC[C@H]2O[C@H](c3nnc(C)o3)CC[C@H]21,-25.7
16,Cn1c(C(F)(F)F)nn(CCNC(=O)Nc2ccccc2Cl)c1=O,-9.892
17,CC(C)(CN)NS(=O)(=O)c1c(F)cccc1F.Cl,-5.219
18,CN(C)CCN1C(=O)CCC12CCCN(C(=O)CC1CC1)CC2 (centres undefined),109.9
19,Cc1cnc(C(C)(C)NC(=O)NCc2ccon2)s1,-28.31
20,CC(=O)N1CCN(c2ccccc2CNc2ccc(C)cn2)CC1,1.224
21,CCC(=O)Nc1ncn(Cc2cccnc2)n1,8.509
22,OCc1ccc(-c2nccn2CCc2nc3c(s2)CCCC3)o1,-5.43
23,O=C(O)C(F)(F)F.c1cnc(N2CCOCC3(C2)CN(c2nccs2)CCO3)nc1 (centres undefined),-52.69
24,NC(=O)c1cc2c(nc1CCOCc1ccccc1)CCC2,91.73
25,O=C(Nc1cccnc1)[C@H]1CO[C@H]2CCN(c3ncc(F)cn3)C[C@H]2C1.O=C(O)C(F)(F)F.O=C(O)C(F)(F)F,-5.908
26,CN(Cc1cnn(C)c1)C(=O)CN1CCCC(Cn2cncn2)C1 (centres undefined),99.58

row,SMILES,Percent Effect [%]
1,COCCCNC(=O)CN1CCCC1c1c(C)nn(C)c1Cl (centres undefined),-2.309
2,CC(CO)NC(=O)Nc1ccc(COC2CCCC2)cc1 (centres undefined),8.692
3,O=C(CN1CCCC(Cn2cncn2)C1)NCCOc1ccccc1 (centres undefined),-8.945
4,COc1cc(C(=O)O)ccc1OCC(=O)NC(C)c1ccc(F)cc1 (centres undefined),2.572
5,Cn1cc(N2CCCC(Nc3ccc4c(c3)CCC(=O)N4)C2=O)cn1 (centres undefined),-0.6283
6,CC(C)OCCN1CCN(C(=O)c2cc(-n3cccn3)ccn2)CC1,-9.064
7,CC(Cn1cncc1-c1cnn(C2CCCCC2)c1)N1CCCCC1.Cl (centres undefined),109.8
8,O=C(NC1(c2nccs2)CCCC1)c1[nH]nc(C2CC2)c1Cl,-0.1495
9,CC(C)N1CCN(C(=O)C(C)n2cncn2)CC1 (centres undefined),90.2
10,O=C(c1cnccn1)N1CCN(Cc2ccncc2)c2ncccc2C1,-4.343
11,CC(C)(O)CN1CCN(C(=O)c2sccc2C2CC2)CC1,-8.363
12,O=C(NCCSC1CCCC1)c1c(F)cccc1F,10.15
13,Cc1nc(C(=O)N2CCN(C(=O)N(C)C)[C@@H]3CS(=O)(=O)C[C@@H]32)cs1,-0.3934
14,Cc1ccccc1-n1cc(CNc2ncnc3c2CCNCC3)cn1,113.8
15,O=C(c1cc(-c2cccs2)on1)N1CCCCC1Cn1cccn1 (centres undefined),91.35
16,CC(=O)N1CCC(n2nccc2-c2cnc(N(C)CCO)nc2)CC1,107.1
17,CN(C)Cc1cnc(C2CN(C(=O)c3ccccc3Cl)CCO2)[nH]1 (centres undefined),174.9
18,COCCN(Cc1ccsc1)C(=O)c1c(C)cc(C)[nH]c1=O,-10.51
19,N#Cc1ccccc1N1CCCN(C(=O)NCc2cc[nH]n2)CC1,136.7
20,CC(C)Cc1cc(C(=O)N2CCC(N3CCCC3)CC2)cc(O)n1,3.394
21,O=C(O)C(F)(F)F.O=C(O)C(F)(F)F.O=C(c1ccncc1)N1CCOC2(COCCN(c3cccnc3)C2)C1 (centres undefined),-8.352
22,Cc1noc(CS(=O)(=O)c2cc(F)ccc2F)n1,2.12
23,O=C(NCc1cccnc1)NCC(O)c1cccc(C(F)(F)F)c1 (centres undefined),-14.42
24,COCC1CN(S(=O)(=O)N(C)C)Cc2cnn(CC3CCCC3)c21.O=C(O)C(F)(F)F (centres undefined),-5.811
25,NC(=O)c1cc2c(nc1N1C[C@H]3OC(=O)N(C4CCCC4)[C@H]3C1)CCC2,94.23
26,O=C(NCc1ccc(Br)cc1)NCC1CCOC1 (centres undefined),-13.61

row,SMILES,Percent Effect [%]
1,Cc1cccc(CN2Cc3[nH]nc(COCCO)c3C2)n1.O=C(O)C(F)(F)F,-6.746
2,CN1CCN(C(=O)c2cnc3c(cnn3C3CCCC3)c2)CC1,4.55
3,CC(=O)N(Cc1ncc(C(C)C)o1)C1CCN(Cc2ncc[nH]2)C1 (centres undefined),11.04
4,CCn1cc(C(=O)NCC2(C(N)=O)CCOCC2)c2ccccc21,-0.08495
5,N#Cc1cccnc1NCCC1CCN(CC(F)(F)F)CC1,-14.98
6,CN(C)c1cccc(C(=O)N2CCCc3cc(OC(F)(F)F)ccc32)c1,5.74
7,Cc1cnc(C(=O)N2CCCC(Cn3cc(CC(C)C)nn3)C2)cn1 (centres undefined),-14.05
8,CCc1nc(CC(=O)N2CCn3c(nnc3C(C)C)C2)cs1,3.887
9,COc1c(NC(=O)N(C)CCOc2ccccc2)c(C)nn1C,-49.81
10,c1cnn(CC2CN(CC3CCCCC3)CCO2)c1 (centres undefined),102.2
11,CCOCc1ccccc1NC(=O)NCC(C)(O)c1ccsc1 (centres undefined),-1.013
12,CN1CCCN(C(=O)NCc2csc(Br)c2)CC1,-2.09
13,Cc1csc(C(=O)N2CCC(O)(CN3CCc4ccccc4C3)C2)c1 (centres undefined),114.3
14,Fc1ccc(CN2CCOC(Cn3cncn3)C2)c2ncccc12 (centres undefined),-8.547
15,O=C(O)c1ccnc(-c2ccnc(NCCc3ccc(F)cc3)n2)c1,-8.109
16,Cc1cccc(-c2nc(CN3CCCCC3Cn3cncn3)no2)c1 (centres undefined),-2.041
17,N#Cc1ncn(CCS(=O)(=O)c2ccc(Cl)cc2)n1,-0.6249
18,N#Cc1ccc(N2CCCC(CO)(CCOc3ccccc3)C2)nc1 (centres undefined),-8.429
19,c1ccc(CN2CCC(NCCSc3cnn[nH]3)CC2)cc1,-22.28
20,CC(C)CNC(=O)c1ccc(NC(=O)NC(C)C)cc1Cl,-2.856
21,O=C(NCCNc1cnccn1)N1CCCCCC1,67.88
22,CCCOCCOC(=O)c1ccc2c(c1)[nH]c(=O)n2C,-3.927
23,CCc1ccc(CN(C)Cc2nc(COc3ccccc3)no2)nc1,78.29
24,Cc1nc(CNCC2CN(C3CC3)CCO2)cs1 (centres undefined),87.5
25,O=C(c1cn(CC(=O)N2CCc3[nH]cnc3C2)c2ccccc12)C1CC1,1.32
26,O=C(O)C(F)(F)F.O=C(c1cc[nH]n1)N1CC[C@@H]2CN(Cc3ccncc3)S(=O)(=O)[C@@H]2CC1,-5.267

row,SMILES,Percent Effect [%]
1,Cc1nc(CN(C)C(=O)CN(C)C)nc2c1CCC(=O)N2CCC(C)C,66.01
2,Cc1cc(CN(C)C(=O)c2ccc(F)cc2F)no1,11.87
3,Cc1noc(C)c1CSCc1csc(CS(C)(=O)=O)n1,94.77
4,Cc1nn(C)c(N(C)C)c1CNCc1cccnc1-n1cncn1.Cl,6.556
5,O=C(O)C(F)(F)F.c1coc(CN2CCc3onc(Cn4cccc4)c3C2)c1,-0.2735
6,CNC(=O)c1cc2c(nc1N(C)C)CCN(S(=O)(=O)C1CC1)CC2.O=C(O)C(F)(F)F,-2.828
7,Cc1c(C2CCCN(C(=O)C3CC3)C2)n2c(nc1=O)CCC2.Cl (centres undefined),11.8
8,CCNC(=O)NC(=O)CNC1(c2noc(C)n2)CCCC1,91.61
9,Cc1cc(C(C)NC(=O)c2c[nH]c(=O)c(Cl)c2)c(C)o1 (centres undefined),-8.782
10,Cc1n[nH]c(C2CN(C(=O)c3cc(C4CC4)[nH]n3)CCO2)n1 (centres undefined),6.266
11,CCCn1ncc(C(=O)N(C)Cc2cc(C3CC3)[nH]n2)c1C,103.9
12,Cc1[nH]c2c(C)ccc(C)c2c1CC(=O)NCCNc1cccnc1,0.5336
13,Cc1nc(O)cc(C2CCN(C(=O)CN(C)c3ccccc3)CC2)n1,-2.835
14,CC(C)NC(=O)c1ccc2c(c1)nc1n2CCN(Cc2ccccc2)C1,112.9
15,O=C(O)C(F)(F)F.O=C([C@H]1CCCO1)N1CCCC2(COCCN(c3ccccc3)C2)C1 (some centres undefined),121.5
16,CNC(=O)[C@H]1C[C@@H]2CCN(CCc3ccccc3)C[C@@H]2O1.O=C(O)C(F)(F)F,-33.06
17,CC(=O)N1CC2(CCN(C(=O)N(C)C)CC2)c2cc(C)ccc21,1.573
18,COCC(=O)NCC1Cn2nnc(-c3ccoc3)c2CO1 (centres undefined),-10
19,CC1(C)CCN1C(=O)c1cc(F)cc2[nH]cnc12,96.75
20,CC(C)S(=O)(=O)N(C)C(=O)CCc1ccsc1,-69.32
21,CCc1noc(CN2CCN(C(=O)N(C)C)CC2)n1,-9.661
22,Cc1ccc(NCc2ccccc2C#N)cc1-n1cnnn1,14
23,Cc1ccc(NC(=O)c2ccc(N3CCCCC3)nn2)c(Cl)c1,-6.125
24,CCN(CC1CCCO1)C(=O)Nc1cc(C)ccc1S(C)(=O)=O (centres undefined),111.7
25,O=C(c1cnns1)N1CCN(c2ccc(F)cc2Cl)CC1,-2.521
26,CC(C)SCc1cccc(NC2CCN(C)C2=O)c1 (centres undefined),-2.094
